Where “and” joins values, the source holds several entries; their conditions need not be identical. Equal values may be shown once. Results filed as inconclusive are left out. Where a structure was tested more than once in an assay, its records may differ in their call. Calls of active or inactive are those of the source. Unless noted, calls come from the whole dose curve; as a rule, active = well fitted curve in the direction sought with a large enough effect; inconclusive = small, poorly fitted or top-dose-only effect, or another doubt; inactive = no such curve, though single readings can be large; an effect the other way counts as inactive or inconclusive.
Tests used:
[1] = AP1 Signaling Pathway (AID 357; active = well fitted curve in either direction with a large enough effect, not every such curve was filed as active;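 note: ME-180 reporter cells stimulated with EGF at its EC50 level; % is set by controls: 0 for no effect and ±100 for the full control effect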)
In short: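 In this screen, ME-180 cells in Opti-MEM with 0.5% dialyzed FBS received EC50 EGF and compound titrations for 5 h. AP-1 reporter beta-lactamase was detected via CCF4 ratio, giving AC50 for positive and negative modulators.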

[2] = biological target: Cytochrome P450 1A2 (Homo sapiens) (UniProt P05177); assay: p450-cyp1a2 (AID 410; calls by dose curve; note: potency is the fitted concentration of half-maximal effect;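 for activity change, negative = inhibition: -100% = full effect of reference inhibitor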)
In short: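 Luminescent demethylation readout: Luciferin-ME (100uM, equal to Km) turned over by 20nM CYP1A2 for 60 min at room temperature after NADPH regeneration addition, following 10 min compound preincubation. Normalization used 57 uM furafylline as full inhibition.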

[3] = NFAT Signaling Pathway (AID 444; active = well fitted curve in either direction with a large enough effect, not every such curve was filed as active;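 note: carbachol stimulus at about its EC50 of 1 µM final; % is set by controls: 0 for no effect and ±100 for the full control effect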); settings: Jurkat NFAT-bla M1, carbachol, beta-lactamase ratio, 5 h; at 38 µM (top of the series)
In short: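 Jurkat cells with NFAT-driven β-lactamase reporter and co-expressed M1 receptor, stimulated with carbachol (final 1 uM, ~EC50), compound titration, 5 h at 37 °C. CCF4 loaded 1 h at RT; 460/530 nm ratio gave %activity and AC50.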

[4] = Stat Signaling Pathway (AID 446; active = well fitted curve in either direction with a large enough effect, not every such curve was filed as active;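 note: ME-180 cervical cancer cells given 40 pM IL-6 alongside compound; SIE-controlled beta-lactamase reporter measured as 460/530 nm FRET emission ratio; % is set by controls: 0 for no effect and ±100 for the full control effect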)
In short: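 Emission at 460 and 530 nm (excitation 405 nm) reports SIE-controlled beta-lactamase in ME-180 cells. Cells received compound with 40 pM IL-6 for 5 hrs at 37 C; data scaled between 300 pM IL-6 and 125 nM JAK-inhibitor controls.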

[5] = biological target: Glucocorticoid receptor (Homo sapiens) (UniProt P04150); assay: GR-GFP Redistribution (AID 450;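 active = compounds whose dose series gives a full or clear partial fitted curve of increased nuclear translocation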; note: potency is the fitted concentration of half-maximal effect); settings: U2OS GR-GFP nuclear translocation, laser cytometry, 2 h
[6] = biological target: Glucocorticoid receptor (Homo sapiens) (UniProt P04150); assay: GR-EFC Redistribution (AID 451; calls by dose curve; note: potency is the fitted concentration of half-maximal effect); settings: CHO-K1 GR-EFC translocation, beta-gal luminescence, 2 h
In short: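 CHO-K1 cells expressing nuclear EA and GR-ED fragments of b-gal; compounds titrated up to 46 uM final, 2 h at 37 C. GR nuclear translocation read as complemented b-gal luminescence after 1 h RT detection.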

[7] = biological target: Mitogen-activated protein kinase 10 (Mus musculus) (UniProt Q61831); assay: JNK3 AlphaScreen Assay (AID 530; active = well fitted curve in either direction with a large enough effect, not every such curve was filed as active;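 note: kinase came from lysate of stimulated human HepG2 cells; signal reports phosphorylation of biotinylated GST-cJun 1-79 at Ser73 with 10 µM ATP; % is set by controls: 0 for no effect and ±100 for the full control effect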)
In short: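 Activity was read by AlphaScreen after JNK3-containing HepG2 lysate (cytokine pre-activated) phosphorylated biotinylated GST-cJun with 10 uM ATP at room temperature. Phospho-Ser73 cJun antibody with Protein-A acceptor beads provided detection.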

[8] = biological target: 3',5'-cyclic-AMP phosphodiesterase 4B (Homo sapiens) (UniProt Q07343); assay: qHTS Assay for Inhibitors of PDE-IV (AID 607; active = well fitted activation curve with a large enough effect in the main read-out, with a control signal flat, not every such curve was filed as active; note: % of control where 0% means no effect)
In short: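 The readout is membrane depolarisation from a cAMP-sensing CNG channel, detected with a potential dye at ex 535/em 590. Cells were HEK293-derived (endogenous PDE-IV) at 1000 cells/well, titrated up to 22.9 uM final.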

[9] = qHTS Assay for Identification of Small Molecule Antagonists for NFkB Signaling Pathway (AID 895; active = well fitted inhibition curve with a large enough effect in the signal ratio, with a control signal flat, not every such curve was filed as active; the % refers to the signal ratio; note: % is set by controls: 0 for no effect and ±100 for the full control effect)
In short: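 ME-180 NFkB-bla cells (beta-lactamase under NFkB response element), plated overnight, treated with compound then 10 pM TNF alpha (about EC50) for 5 hrs at 37 C. LiveBLAzer FRET read at 460/530 nm emission, 405 nm excitation.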

[10] = biological target: Cytochrome P450 2C19 (Homo sapiens) (UniProt P33261); assay: qHTS Assay for Inhibitors and Substrates of Cytochrome P450 2C19 (AID 899); note: potency is the fitted concentration of half-maximal effect; nearly all actives have a fitted effect of over 60% in size
In short: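 Luminescent read-out of luciferin formed from Luciferin-H EGE (10uM, equal to KM). Enzyme 5nM in 50mM KPO4; compound added, 10 min at 37C, then NADPH regenerating system for 60 min at 37C. Full inhibition defined by 57uM ketoconazole.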

[11] = qHTS Assay for Identification of Small Molecule Agonists for Hypoxia Response Element Signaling Pathway (AID 914; active = well fitted activation curve with a large enough effect in the signal ratio, with a control signal flat, not every such curve was filed as active; the % refers to the signal ratio; note: % of control where 0% means no effect); settings: ME-180 (cervical carcinoma) HRE-bla reporter, beta-lactamase ratio, CoCl2, 17 h; activation: stronger effect = higher value
In short: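 Cells were plated overnight, pin-dosed with compound in a titration series, co-stimulated with EC50 CoCl2 and incubated 17 hours at 37 degrees Celsius. CCF4 substrate was then loaded, and AC50 values came from the 460nm/530nm ratio.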

[12] = qHTS Assay for Identification of Small Molecule Agonists for Thrombopoietin (TPO) Signaling Pathway (AID 917); note: % is set by controls: 0 for no effect and ±100 for the full control effect
In short: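 First, Ba/F3 cells with human TPO receptor were held overnight without IL-3. Next, compounds and TPO (26 pM final) were added. After 24 hrs at 37 C, luciferase detection reagent was added and luminescence measured following 10 min at room temperature.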

[13] = biological target: Muscarinic acetylcholine receptor M1 (Rattus norvegicus) (UniProt P08482); assay: qHTS Assay for Antagonists of Acetylcholine Muscarinic M1 Receptor: Measurement of IP-One Response (AID 944); note: nearly all actives have a fitted effect of over 75% in size
In short: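 IP1 accumulation measured via TR-FRET between d2-IP1 and Eu-cryptate anti-IP1 antibody after carbachol (200 nM, EC80) stimulation for 30 min; rat M1-transfected CHO cells received compound 10 min before agonist.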

[14] = biological target: Pyruvate kinase (Leishmania mexicana) (UniProt Q27686); assay: qHTS Validation Assay for Inhibitors of Leishmania Mexicana Pyruvate Kinase (AID 945);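 note: 0% = DMSO only neutral control wells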
In short: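 The enzyme is a highly purified E451W mutant of LmPYK used at 0.2 nM. It converts 0.5 mM PEP and 0.1 mM ADP over 1 h at room temperature; product ATP is quantified by luciferase luminescence relative to DMSO controls.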

[15] = biological target: Pyruvate kinase PKM (Homo sapiens) (UniProt P14618); assay: qHTS Assay for Activators of Human Muscle Pyruvate Kinase (AID 954; active = well fitted curve in the direction sought with a large enough effect, not every such curve was filed as active;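 note: 0% = uninhibited enzyme and -100% = no enzyme or full thiadiazolimine inhibition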)
In short: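 PKM2, human, >95% pure, 0.1 nM; PEP 0.5 mM (Km), ADP 0.1 mM; 50 mM imidazole pH 7.2, 50 mM KCl, 0.01% Tween 20, 0.05% BSA; 1 h RT; luciferase luminescence readout.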

[16] = biological target: Alpha-galactosidase (Coffea arabica) (UniProt Q42656); assay: Counterscreen for Glucocerebrosidase Inhibitors: qHTS Assay for Coffee Bean alpha-Galactosidase at pH 4.5 (AID 957);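 note: plate controls were enzyme alone for no effect and no enzyme for full effect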
In short: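 Fluorogenic qHTS at pH 4.5 (citrate buffer with Tween-20): 2 nM enzyme, 80 uM 4-MU-alpha-galactoside substrate, compound titrated 0.7 nM to 77 uM, 20 min room temperature. Glycine/NaOH stop; 4-MU read Ex 365/Em 440; Hill-equation AC50 against no-enzyme and enzyme controls.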

[17] = biological target: Alpha-galactosidase A (Homo sapiens) (UniProt P06280); assay: Counterscreen for Glucocerebrosidase Inhibitors: qHTS Assay for Human alpha-Galactosidase at pH 4.5 (AID 992); note: 0% is about no effect
In short: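 Fluorogenic 4-MU alpha-D-galactoside (80 uM) hydrolysis, 2 nM enzyme, pH 4.5 citrate buffer + 0.005% Tween-20; 20 min RT; NaOH/glycine pH 10 stop; Ex365/Em440. Compounds titrated 0.7 nM–77 uM; Hill-equation AC50.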

[18] = biological target: alpha-glucosidase (Oryza sativa, rice) (UniProt Q653V4); assay: Counterscreen for Glucocerebrosidase Inhibitors: qHTS Assay for Rice alpha-Glucosidase at pH 5.0 (AID 997);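 note: 0% = full activity with enzyme and -100% = basal without enzyme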
In short: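 Endpoint fluorogenic assay at pH 5.0: compounds (0.7 nM to 77 uM) titrated against 4 nM rice enzyme and 400 uM 4-MU-alpha-glucoside for 20 min at room temperature; NaOH/glycine stop, read ex 365/em 440 nm, Hill-fitted AC50.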

[19] = biological target: Alpha-galactosidase (Coffea arabica) (UniProt Q42656); assay: Counterscreen for Glucocerebrosidase Inhibitors: qHTS Assay for Coffee Bean alpha-Galactosidase at pH 5.9 (AID 998);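 note: plate controls were uninhibited enzyme for no effect and no-enzyme basal signal for full effect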
In short: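 Enzyme 2 nM + cpd (0.7 nM–77 uM titration) + 4-MU-alpha-Gal 80 uM, pH 5.9 citrate/Tween-20, RT 20 min, NaOH/glycine stop pH 10, fluor 365/440. Normalized to no-enzyme and full-activity controls; Hill-fit AC50.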

[20] = qHTS Assay for Lipid Storage Modulators (AID 1519; calls by dose curve); settings: Drosophila S3 cells, BODIPY lipid droplet/cell ratio, laser cytometry, cells loaded with oleic acid
In short: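 Cells seeded at 5,000 per well were treated with compounds over a concentration series and loaded with oleic acid (400 uM, as added). Lipid droplet fluorescence (488 nm excitation, 500-530 nm channel) was read by laser-scanning cytometry and normalized to 20 uM Triacsin C.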

[21] = biological target: DNA dC->dU-editing enzyme APOBEC-3G (Homo sapiens) (UniProt Q9HC16); assay: qHTS for inhibitors of Vif-A3G interactions: Validation (AID 588379); note: 0% is about no effect
In short: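 Yellow fluorescence (Ex 488, Em 500-530) of Vif-coexpressing HeLa A3G-eYFP cells, scanned by Acumen cytometer, reports blocked A3G degradation. Cells plated at 700/well overnight at 37 deg C before compound addition, then a further overnight compound incubation at 37 deg C.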

[22] = test system: Zika virus NS2B-NS3 protease; assay: Primary screen GU AMC qHTS for Zika virus inhibitors (AID 1347154);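 note: 0% = no-inhibitor control and -100% = no-enzyme control; nearly all actives have a fitted effect of over 70% in size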
In short: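 Unlinked Zika NS2B hydrophilic domain–NS3 protease complex at 25 nM in 10 mM Tris-HCl pH 8.0, 0.01% Tween 20, with an AMC peptide substrate. Fluorescence change (340/450 nm) over 15 min at room temperature, normalized to controls, fitted to 4-parameter Hill.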

[23] = Primary qHTS for small molecule stabilizers of the endoplasmic reticulum resident proteome: Secreted ER Calcium Modulated Protein (SERCaMP) assay (AID 1508630); note: % is set by controls: 0 for no effect and ±100 for the full control effect
In short: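 The SH-SY5Y reporter protocol was run at 3 concentrations up to 38.3 uM (primary) or 11 concentrations (follow-up): 16 h compound, 100 nM thapsigargin for 4 h, then extracellular luciferase luminescence.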

DNA dC->dU-editing enzyme APOBEC-3G (Homo sapiens), sequence (Q9HC16 whole entry, looked up): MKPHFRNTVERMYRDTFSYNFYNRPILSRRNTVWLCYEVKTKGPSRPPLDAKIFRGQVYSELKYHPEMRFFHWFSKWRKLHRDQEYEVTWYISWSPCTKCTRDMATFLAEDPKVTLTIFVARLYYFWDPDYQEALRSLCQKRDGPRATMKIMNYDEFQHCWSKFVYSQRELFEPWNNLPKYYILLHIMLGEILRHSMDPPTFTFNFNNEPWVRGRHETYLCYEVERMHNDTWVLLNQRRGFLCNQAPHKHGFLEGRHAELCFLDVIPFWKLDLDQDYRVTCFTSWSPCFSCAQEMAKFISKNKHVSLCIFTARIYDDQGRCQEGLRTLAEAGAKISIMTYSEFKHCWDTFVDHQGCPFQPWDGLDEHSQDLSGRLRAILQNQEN
Cytochrome P450 1A2 (Homo sapiens), sequence (P05177 whole entry, looked up): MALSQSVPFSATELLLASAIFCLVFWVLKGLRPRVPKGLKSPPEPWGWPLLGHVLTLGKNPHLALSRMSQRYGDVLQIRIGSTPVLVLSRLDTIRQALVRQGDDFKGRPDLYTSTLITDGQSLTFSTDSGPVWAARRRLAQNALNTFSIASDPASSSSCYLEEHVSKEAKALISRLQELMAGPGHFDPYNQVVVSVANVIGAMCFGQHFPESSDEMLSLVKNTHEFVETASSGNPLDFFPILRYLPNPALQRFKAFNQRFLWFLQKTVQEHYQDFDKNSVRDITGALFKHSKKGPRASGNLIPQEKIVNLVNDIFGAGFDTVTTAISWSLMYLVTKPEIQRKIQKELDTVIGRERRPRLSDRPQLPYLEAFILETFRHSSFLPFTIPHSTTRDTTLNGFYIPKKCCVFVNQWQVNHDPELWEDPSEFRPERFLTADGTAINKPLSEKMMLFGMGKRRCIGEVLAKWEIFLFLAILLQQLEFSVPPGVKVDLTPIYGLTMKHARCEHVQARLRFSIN
Glucocorticoid receptor (Homo sapiens), sequence (P04150 whole entry, looked up, the tested form may be a part): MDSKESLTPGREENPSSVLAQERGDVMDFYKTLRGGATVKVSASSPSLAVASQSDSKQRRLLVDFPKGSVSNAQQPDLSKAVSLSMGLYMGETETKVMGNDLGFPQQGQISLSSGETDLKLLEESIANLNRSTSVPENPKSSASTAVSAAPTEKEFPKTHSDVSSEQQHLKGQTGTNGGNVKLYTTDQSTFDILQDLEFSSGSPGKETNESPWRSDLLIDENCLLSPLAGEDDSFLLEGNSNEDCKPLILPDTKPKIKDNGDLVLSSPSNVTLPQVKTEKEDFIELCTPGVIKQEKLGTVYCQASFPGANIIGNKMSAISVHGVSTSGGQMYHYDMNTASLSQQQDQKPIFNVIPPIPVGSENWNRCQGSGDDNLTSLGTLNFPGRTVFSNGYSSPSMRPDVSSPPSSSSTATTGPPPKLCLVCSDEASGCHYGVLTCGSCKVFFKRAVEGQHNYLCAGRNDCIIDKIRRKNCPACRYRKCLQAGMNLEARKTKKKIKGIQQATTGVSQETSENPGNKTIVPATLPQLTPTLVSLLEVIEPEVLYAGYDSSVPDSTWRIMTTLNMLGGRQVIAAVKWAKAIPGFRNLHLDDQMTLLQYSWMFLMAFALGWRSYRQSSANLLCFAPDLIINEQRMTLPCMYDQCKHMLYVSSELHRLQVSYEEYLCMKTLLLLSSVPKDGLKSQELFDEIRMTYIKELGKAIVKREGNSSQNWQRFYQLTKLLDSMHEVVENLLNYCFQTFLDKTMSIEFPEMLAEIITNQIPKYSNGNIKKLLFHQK
3',5'-cyclic-AMP phosphodiesterase 4B (Homo sapiens), sequence (Q07343 whole entry, looked up): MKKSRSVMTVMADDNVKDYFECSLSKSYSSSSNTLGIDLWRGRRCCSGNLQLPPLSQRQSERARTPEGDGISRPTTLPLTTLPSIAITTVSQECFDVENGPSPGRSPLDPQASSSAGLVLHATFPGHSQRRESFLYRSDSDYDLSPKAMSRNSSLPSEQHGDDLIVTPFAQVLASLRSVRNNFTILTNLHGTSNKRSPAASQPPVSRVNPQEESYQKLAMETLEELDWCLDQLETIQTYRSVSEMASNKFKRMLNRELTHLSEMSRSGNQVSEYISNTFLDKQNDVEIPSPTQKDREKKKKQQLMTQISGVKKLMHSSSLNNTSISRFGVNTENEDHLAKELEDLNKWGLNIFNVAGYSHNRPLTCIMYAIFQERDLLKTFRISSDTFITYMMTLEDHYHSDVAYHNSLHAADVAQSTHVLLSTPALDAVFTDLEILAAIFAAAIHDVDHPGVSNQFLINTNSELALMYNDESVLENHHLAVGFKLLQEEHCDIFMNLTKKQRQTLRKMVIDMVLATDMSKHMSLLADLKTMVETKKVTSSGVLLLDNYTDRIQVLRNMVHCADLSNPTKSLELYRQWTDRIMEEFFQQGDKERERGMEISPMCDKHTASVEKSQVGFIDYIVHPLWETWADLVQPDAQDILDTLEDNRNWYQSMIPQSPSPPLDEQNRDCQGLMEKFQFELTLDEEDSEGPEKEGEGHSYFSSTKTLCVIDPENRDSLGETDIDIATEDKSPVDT
Alpha-galactosidase (Coffea arabica), sequence (Q42656 whole entry, looked up): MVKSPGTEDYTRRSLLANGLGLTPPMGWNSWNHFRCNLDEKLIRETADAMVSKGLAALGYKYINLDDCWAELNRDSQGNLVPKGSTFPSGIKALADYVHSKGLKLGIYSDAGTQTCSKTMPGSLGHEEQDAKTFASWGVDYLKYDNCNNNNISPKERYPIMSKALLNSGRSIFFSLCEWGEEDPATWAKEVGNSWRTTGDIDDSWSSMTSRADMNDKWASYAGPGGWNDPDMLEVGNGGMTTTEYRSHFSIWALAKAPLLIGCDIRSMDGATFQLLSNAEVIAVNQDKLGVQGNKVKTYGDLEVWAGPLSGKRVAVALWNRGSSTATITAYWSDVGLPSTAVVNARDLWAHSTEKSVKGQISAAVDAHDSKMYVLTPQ
Pyruvate kinase PKM (Homo sapiens), sequence (P14618 whole entry, looked up): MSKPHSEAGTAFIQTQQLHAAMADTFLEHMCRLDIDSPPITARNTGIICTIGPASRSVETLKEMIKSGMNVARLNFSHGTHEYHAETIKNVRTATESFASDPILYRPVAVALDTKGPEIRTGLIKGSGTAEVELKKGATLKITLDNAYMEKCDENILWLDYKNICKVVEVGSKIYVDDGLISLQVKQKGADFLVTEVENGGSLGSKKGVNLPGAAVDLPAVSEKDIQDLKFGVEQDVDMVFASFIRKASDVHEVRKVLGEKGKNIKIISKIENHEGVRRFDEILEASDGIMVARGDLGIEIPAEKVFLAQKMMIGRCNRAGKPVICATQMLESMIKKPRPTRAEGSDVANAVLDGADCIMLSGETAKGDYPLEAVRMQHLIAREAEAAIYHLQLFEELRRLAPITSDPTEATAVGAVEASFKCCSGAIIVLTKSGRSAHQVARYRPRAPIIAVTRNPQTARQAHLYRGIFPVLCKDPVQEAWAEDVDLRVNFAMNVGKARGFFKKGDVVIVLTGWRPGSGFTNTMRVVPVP
Pyruvate kinase (Leishmania mexicana), sequence (Q27686 2-499 E452W): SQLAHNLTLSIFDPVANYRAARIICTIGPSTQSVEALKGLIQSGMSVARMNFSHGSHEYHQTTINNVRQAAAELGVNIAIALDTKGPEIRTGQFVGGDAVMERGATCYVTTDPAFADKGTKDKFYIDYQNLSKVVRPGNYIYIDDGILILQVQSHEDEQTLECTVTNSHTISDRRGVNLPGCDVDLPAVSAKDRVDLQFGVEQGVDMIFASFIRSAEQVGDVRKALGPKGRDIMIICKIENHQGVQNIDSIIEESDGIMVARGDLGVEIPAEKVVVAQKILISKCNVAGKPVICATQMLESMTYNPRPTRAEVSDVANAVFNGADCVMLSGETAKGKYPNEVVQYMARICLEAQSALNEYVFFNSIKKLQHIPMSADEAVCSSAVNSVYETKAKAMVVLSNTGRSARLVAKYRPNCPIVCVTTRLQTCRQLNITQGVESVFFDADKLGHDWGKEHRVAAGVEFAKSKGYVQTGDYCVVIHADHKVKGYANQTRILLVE
Alpha-galactosidase A (Homo sapiens), sequence (P06280 whole entry, looked up): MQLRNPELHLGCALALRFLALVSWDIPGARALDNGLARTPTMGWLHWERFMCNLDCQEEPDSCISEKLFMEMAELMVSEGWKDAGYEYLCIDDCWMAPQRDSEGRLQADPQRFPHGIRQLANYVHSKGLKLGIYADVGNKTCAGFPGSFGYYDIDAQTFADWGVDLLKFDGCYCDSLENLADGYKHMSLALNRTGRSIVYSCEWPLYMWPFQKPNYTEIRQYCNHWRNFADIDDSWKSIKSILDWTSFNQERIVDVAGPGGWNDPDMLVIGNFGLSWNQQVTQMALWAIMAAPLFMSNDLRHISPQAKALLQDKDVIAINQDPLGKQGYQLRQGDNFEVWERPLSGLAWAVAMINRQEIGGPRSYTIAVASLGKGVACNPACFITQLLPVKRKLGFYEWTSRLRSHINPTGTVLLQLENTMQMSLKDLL
Cytochrome P450 2C19 (Homo sapiens), sequence (P33261 whole entry, looked up): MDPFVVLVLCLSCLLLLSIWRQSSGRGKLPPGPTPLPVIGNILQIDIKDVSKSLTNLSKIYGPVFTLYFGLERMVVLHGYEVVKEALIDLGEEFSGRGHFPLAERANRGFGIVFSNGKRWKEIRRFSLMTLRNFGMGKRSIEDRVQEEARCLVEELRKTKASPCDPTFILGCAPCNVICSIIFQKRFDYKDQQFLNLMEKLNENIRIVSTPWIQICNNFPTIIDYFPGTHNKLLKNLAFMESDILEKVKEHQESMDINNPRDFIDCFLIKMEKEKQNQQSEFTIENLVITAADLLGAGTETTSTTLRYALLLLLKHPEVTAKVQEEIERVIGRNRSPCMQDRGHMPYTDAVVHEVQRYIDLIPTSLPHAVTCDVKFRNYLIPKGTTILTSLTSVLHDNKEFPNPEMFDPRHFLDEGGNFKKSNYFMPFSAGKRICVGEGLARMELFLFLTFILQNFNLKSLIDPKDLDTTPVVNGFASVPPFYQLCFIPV

Cc1o[nH]c(=O)c1C[C@H](N)C(=O)O
9.71% and 20.6% and -4.26%: max response ([20]; measured here: cell count channel max response)
15.4% and 23.1% and -1.44%: max response ([20]; measured here: lipid channel max response)
inactive: outcome [1] | activity change, negative = inhibition [3] -2.02% | outcome [4] | Potency [5] > 46 µM | Potency [6] > 46 µM | outcome [7] | Potency [8] | Potency [9] | activation [11] 7.13% | outcome [12] | Potency [13] | outcome [14] | outcome [15] | outcome [16] | outcome [17] | outcome [18] | outcome [19] | activity change, negative = inhibition ([20]; at 57.5 µM (top of the series)) 5.07% and 0.872% and 1.49% | Potency [21] | Potency [22] | Potency [23]
active: Potency [10] 2.51 µM
inactive and 31.6 µM (active): Potency [2]
